# Data reported in PubChem BioAssay (NCATS).
# Values joined by “and” are separate entries in the source; they are usually repeats but may differ in a detail not shown here. Equal values may be shown once. Results filed as inconclusive are left out. Where a call stands in place of a potency, no number is given. Active and inactive are the calls of the source. Calls come from the whole dose curve; as a rule, active = well fitted curve in the direction sought with a large enough effect; inconclusive = small, poorly fitted or top-dose-only effect, or another doubt; inactive = no such curve, though single readings can be large; an effect the other way counts as inactive or inconclusive. Starred links: 1 amine or outer side, 2 acyl side, 3 side chain; linkers in the order of their positions; H or OH if unused. Positions of bridges follow the written chain, without caps; N, C: chain ends. Non-standard residues stand in square brackets, D forms with d. Residues, ends and D or L forms follow the SMILES beside them. Chains are numbered I, II in the order given. ξ: configuration not given here. *: point of attachment. Actinocin(9to1) = Cc1c2oc3c(C)ccc(C(=O)[*:1])c3nc-2c(C(=O)[*:2])c(N)c1=O; Octanoyl(6-Me) = CCC(C)CCCCC(=O)*; ξThr(3R) = C[C@@H](O)C(N)C(=O)O; NMeV = CN[CH](C(=O)O)C(C)C; dDab = NCC[C@@H](N)C(=O)O; Dab = NCC[C@H](N)C(=O)O; Sar = CNCC(=O)O
# Legend:
# [1] = Primary qHTS for inhibitors of nuclear receptor binding SET domain protein 2 (NSD2) in an isogenic RCH-ACV NSD2 p.E1099K mutant (9B) (AID 1645876); note: nearly all actives have a fitted effect of over 70% in size; note: potency is the fitted concentration of half-maximal effect
# [2] = target: Glutathione peroxidase 1 (Homo sapiens) (UniProt P07203); assay: Primary qHTS Assay for Inhibitors of Recombinant Selenoprotein Glutathione Peroxidase 1 (GPX1) (AID 1845191); note: nearly all actives have a fitted effect of over 65% in size; note: potency is the fitted concentration of half-maximal effect
# Summary of the method: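 GR-coupled readout: NADPH consumption tracked by fluorescence, ex 340/em 450 nm, at t=0 and after 15 min at RT. Final mix 10 nM GPX1, 1 mM GSH, 0.5 mM CHP, 0.5 mM NADPH, 100 nM GR, 0.01% BSA, following 30 min enzyme–compound preincubation.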
# [3] = target: Phospholipid hydroperoxide glutathione peroxidase GPX4 (Homo sapiens) (UniProt P36969); assay: Primary qHTS Assay for Inhibitors of Recombinant Selenoprotein Glutathione Peroxidase 4 (GPX4) (AID 1845192); note: nearly all actives have a fitted effect of over 65% in size
# Summary of the method: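 Steps: GPX4 plus compound, 30 min RT; add GR/GSH/NADPH master mix; start with cumene hydroperoxide; read 340/450 nm fluorescence at 0 and 15 min. Finals were 200 nM GPX4, 1 mM GSH, 0.5 mM CHP, 0.5 mM NADPH, 100 nM GR.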
# [4] = Primary qHTS for inhibitors of nuclear receptor binding SET domain protein 2 (NSD2) in an RCH-ACV wild type WT cells (2C) (AID 1645877); note: nearly all actives have a fitted effect of over 70% in size; note: potency is the fitted concentration of half-maximal effect
# [5] = target: Luciferin 4-monooxygenase (Photinus pyralis) (UniProt P08659); assay: Primary firefly luciferase (FLuc) qHTS assay for identification of artifact compounds. (AID 1845220); note: nearly all actives have a fitted effect of over 60% in size
# Summary of the method: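 Enzymatic FLuc inhibition assay: compounds pre-exposed to luciferin/ATP (10 uM each) for 15 min, then purified P. pyralis enzyme at 10 nM added. Read-out: luminescence at 5 min.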
# [6] = Primary fluorescence-based thiol-reactive (MSTI) qHTS assay for identification of artifact compounds. (AID 1845221);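 note: thiol-reactive compounds lower the probe fluorescence signal; nearly all actives have a fitted effect of over 65% in size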
# Summary of the method: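 Thiol-reactive compounds detected by quenching of 4 uM MSTI fluorescence (525/598 nm) after 1 h room-temperature dark incubation in PBS pH 7.4, 2% DMSO. qHTS titration; percent inhibition Hill-fitted against Acetyl-MSTI/MSTI controls.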
# [7] = target: Catechol O-methyltransferase (Homo sapiens) (UniProt P21964); assay: Confirmatory Screen for Target Class Profiling of Small Molecule Inhibitors of Methyltransferases (AID 1745852); details: MTase-Glo luminescence, SAH detection, recombinant enzyme; measured here: COMT max response; stronger effect = lower value
# [8] = target: Guanidinoacetate N-methyltransferase (Homo sapiens) (UniProt Q14353); assay: as above; details: activity change, negative = inhibition: at 57.3 µM (top of the series)
# [9] = target: Nicotinamide N-methyltransferase (Homo sapiens) (UniProt P40261); assay: as above; details: MTase-Glo luminescence, SAH detection, recombinant enzyme; measured here: NNMT max response; stronger effect = lower value
# [10] = target: Phenylethanolamine N-methyltransferase (Homo sapiens) (UniProt P11086); assay: as above; details: MTase-Glo luminescence, SAH detection, recombinant enzyme; measured here: PNMT max response; stronger effect = lower value
# [11] = NCATS anti-infectives library activity on HEK293 viability as a counter-qHTS vs the C. elegans viability qHTS (AID 1745854)
# Summary of the method: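 CellTiter-Glo luminescence, read on a CCD imager, scored viability of HEK293 cells after 24 hr compound exposure at 37C. Library tested in several concentrations, 1:5 steps, up to 41.7 uM; digitonin served as control.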
# Sequence of Phospholipid hydroperoxide glutathione peroxidase GPX4 (Homo sapiens) (P36969 whole entry, looked up): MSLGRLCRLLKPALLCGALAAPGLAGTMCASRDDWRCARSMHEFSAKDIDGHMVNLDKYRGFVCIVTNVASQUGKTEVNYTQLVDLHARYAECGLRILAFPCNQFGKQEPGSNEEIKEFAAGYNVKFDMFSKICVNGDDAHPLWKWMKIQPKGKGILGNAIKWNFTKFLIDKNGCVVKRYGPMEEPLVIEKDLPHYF
# Sequence of Glutathione peroxidase 1 (Homo sapiens) (P07203 whole entry, looked up): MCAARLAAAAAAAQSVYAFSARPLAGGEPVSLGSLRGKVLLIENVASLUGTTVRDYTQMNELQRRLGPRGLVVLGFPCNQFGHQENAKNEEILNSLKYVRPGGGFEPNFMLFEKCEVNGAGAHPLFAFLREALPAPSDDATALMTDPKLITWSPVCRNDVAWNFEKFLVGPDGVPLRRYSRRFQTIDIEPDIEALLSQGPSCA
# Sequence of Catechol O-methyltransferase (Homo sapiens) (P21964 whole entry, looked up): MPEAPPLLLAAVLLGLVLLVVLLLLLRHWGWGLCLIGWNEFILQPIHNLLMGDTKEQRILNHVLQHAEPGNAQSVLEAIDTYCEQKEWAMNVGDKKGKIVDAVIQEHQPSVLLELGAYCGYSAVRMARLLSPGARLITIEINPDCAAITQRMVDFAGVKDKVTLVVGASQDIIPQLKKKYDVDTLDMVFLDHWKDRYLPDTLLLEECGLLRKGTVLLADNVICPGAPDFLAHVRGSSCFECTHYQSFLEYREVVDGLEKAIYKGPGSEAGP
# Sequence of Nicotinamide N-methyltransferase (Homo sapiens) (P40261 whole entry, looked up): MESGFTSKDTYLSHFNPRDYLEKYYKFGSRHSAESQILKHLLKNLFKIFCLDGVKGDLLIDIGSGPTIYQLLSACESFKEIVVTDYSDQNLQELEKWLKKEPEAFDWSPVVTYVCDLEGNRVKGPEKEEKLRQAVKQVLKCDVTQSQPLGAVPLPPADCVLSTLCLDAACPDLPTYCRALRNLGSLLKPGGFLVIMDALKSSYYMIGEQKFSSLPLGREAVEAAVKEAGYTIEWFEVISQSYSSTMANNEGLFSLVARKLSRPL
# Sequence of Phenylethanolamine N-methyltransferase (Homo sapiens) (P11086 whole entry, looked up): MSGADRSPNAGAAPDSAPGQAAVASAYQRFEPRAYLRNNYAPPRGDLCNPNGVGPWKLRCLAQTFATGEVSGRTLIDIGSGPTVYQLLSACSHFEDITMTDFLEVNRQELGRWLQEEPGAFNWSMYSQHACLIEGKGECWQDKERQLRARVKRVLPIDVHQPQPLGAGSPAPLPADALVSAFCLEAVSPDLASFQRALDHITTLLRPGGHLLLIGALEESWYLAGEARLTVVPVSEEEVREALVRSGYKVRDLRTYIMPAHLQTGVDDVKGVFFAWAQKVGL
smiles,measurement,setting,value
NC(=O)Nc1sc(-c2ccc(F)cc2)cc1C(N)=O,Potency,[1],3.32 µM (active)
same,Potency,[2],inactive
same,Potency,[3],inactive
C[C@@H]1CC[C@@]2(OC1)OC1CC3C4CC=C5CC(O)CCC5(C)C4CCC3(C)C1[C@@H]2C (stereo partly drawn),Potency,[1],inactive
same,Potency,[4],inactive
same,Potency,[2],inactive
same,Potency,[3],inactive
Cc1cnc(NC(=O)Nc2cc(Br)c(C)cc2OC[C@@H]2CNCCO2)cn1,Potency,[1],1.05 µM (active)
same,Potency,[4],934 nM (active)
same,Potency,[2],inactive
same,Potency,[3],inactive
"Cc1c2oc3c(C)ccc(C(=O)NC4C(=O)NC(C(C)C)C(=O)N5CCCC5C(=O)N(C)CC(=O)N(C)C(C(C)C)C(=O)OC4C)c3nc-2c(C(=O)NC2C(=O)NC(C(C)C)C(=O)N3CCCC3C(=O)N(C)CC(=O)N(C)C(C(C)C)C(=O)OC2C)c(N)c1=O (stereo not drawn) (I: TVP[Sar][NMeV] / II: TVP[Sar][NMeV]; ester I:1-I:C, II:1-II:C; linker I:N-II:N via Actinocin(9to1); configuration not given here)",Potency,[1],0.0014 µM (active)
same,Potency,[4],0.6 nM (active)
same,Potency,[2],inactive
same,Potency,[3],inactive
CCC[C@H]1C[C@H](C(=O)N[C@@H]([C@@H]2O[C@@H](SC)[C@@H](O)[C@@H](O)[C@@H]2O)[C@H](C)Cl)N(C)C1,Potency,[1],inactive
same,Potency,[4],inactive
same,Potency,[3],inactive
same,Potency,[5],inactive
same,Potency,[6],inactive
c1coc(CNc2ncnc3nc[nH]c23)c1,Potency,[1],inactive
same,Potency,[2],inactive
same,Potency,[3],inactive
CC(C)c1cnn2c(NCc3ccccc3)cc(NCCCCCCN)nc12,Potency,[1],20.9 µM (active)
same,Potency,[4],20900 nM (active)
same,Potency,[2],inactive
same,Potency,[3],inactive
CCC(C)CCCCC(=O)N[C@@H](CCN)C(=O)NC(C(=O)N[C@H](CCN)C(=O)N[C@@H]1CCNC(=O)C([C@@H](C)O)NC(=O)[C@@H](CCN)NC(=O)[C@@H](CCN)NC(=O)[C@@H](CC(C)C)NC(=O)[C@H](Cc2ccccc2)NC(=O)[C@H](CCN)NC1=O)[C@@H](C)O (stereo partly drawn) ({Octanoyl(6-Me)}-[Dab][ξThr(3R)][dDab][dDab][Dab]F[dL][dDab][dDab][ξThr(3R)]; lactam 4-C),Potency,[1],inactive
same,Potency,[4],inactive
same,Potency,[3],inactive
O=[N+]([O-])c1cn2c(n1)OC[C@@H](OCc1ccc(OC(F)(F)F)cc1)C2,Potency,[1],inactive
same,Potency,[4],inactive
same,Potency,[2],inactive
same,Potency,[3],inactive
Cc1cc(C(=O)NOCCO)c(Nc2ccc(I)cc2F)n(C)c1=O,Potency,[1],inactive
same,Potency,[2],inactive
same,Potency,[3],inactive
CS(=O)(=O)N1CCc2c(-c3cnc(N)nc3)nc(N3CCOCC3)nc21,Potency,[1],920 nM (active) and 468 nM (active)
same,Potency,[4],459 nM (active) and 468 nM (active)
same,Potency,[2],inactive
same,Potency,[3],inactive
same,Potency,[5],inactive
same,Potency,[6],inactive
CC(C)(C)c1nc2c3cc[nH]c(=O)c3c3cc(F)ccc3c2[nH]1,Potency,[1],0.662 µM (active)
same,Potency,[2],inactive
same,Potency,[3],inactive
CC(C)[C@H](CO)Nc1nc(Nc2cccc(Cl)c2)c2ncn(C(C)C)c2n1,Potency,[1],9.34 µM (active)
same,Potency,[2],inactive
same,Potency,[3],inactive
CC(C(C)N1CC(=O)NC(=O)C1)N1CC(=O)NC(=O)C1 (stereo not drawn),Potency,[1],5.25 µM (active)
same,Potency,[2],inactive
same,Potency,[3],inactive
CC(C)NC[C@@H](C(=O)N1CCN(c2ncnc3c2[C@H](C)C[C@H]3O)CC1)c1ccc(Cl)cc1,Potency,[1],1.66 µM (active)
same,Potency,[2],inactive
same,Potency,[3],inactive
CCCCCCCCCCCCc1ccc(S(=O)(=O)Nc2nncs2)cc1,Potency,[1],inactive
same,Potency,[2],inactive
CCN(CC)Cc1ccc2cc(COC(=O)Nc3ccc(C(=O)NO)cc3)ccc2c1,Potency,[1],290 nM (active) and 742 nM (active)
same,activity,[7],0%
same,"activity change, negative = inhibition",[8],-6.61%
same,activity,[9],-7.87%
same,activity,[10],-6.29%
same,Potency,[2],inactive
same,Potency,[3],inactive
same,Potency,[5],inactive
COc1cc(C)c(Sc2cnc(NC(=O)c3ccc(CNC(C)C(C)(C)C)cc3)s2)cc1C(=O)N1CCN(C(C)=O)CC1 (stereo not drawn),Potency,[1],7.42 µM (active)
same,Potency,[2],inactive
same,Potency,[3],inactive
C=C(C)[C@@H]1CC[C@]2(C)CC[C@]3(C)[C@H](CC[C@@H]4[C@@]5(C)CC[C@H](O)C(C)(C)[C@H]5CC[C@]43C)[C@@H]12,Potency,[1],inactive
same,Potency,[2],inactive
same,Potency,[3],inactive
CN(C)CCN1C(=O)c2cccc3cc(N)cc(c23)C1=O,Potency,[1],5.25 µM (active)
same,Potency,[2],inactive
same,Potency,[3],inactive
O=C1c2cccc(O)c2C(=O)c2c(O)cc(CO)cc21,Potency,[1],inactive
same,Potency,[11],inactive
same,Potency,[2],4.09 µM (active)
same,Potency,[3],inactive
COC(=O)[C@H](CCCN=C(N)N)NS(=O)(=O)c1ccc(C)cc1,Potency,[1],inactive
same,Potency,[2],inactive
same,Potency,[3],inactive
CCOC(=O)C1=C(C)NC(=S)NC1c1cccc(O)c1 (stereo not drawn),Potency,[1],inactive
same,Potency,[2],inactive
same,Potency,[3],inactive
C[C@H]1COc2c(N3CCN(C)CC3)c(F)cc3c(=O)c(C(=O)O)cn1c23,Potency,[4],inactive
same,Potency,[2],inactive
CC(C)c1cc(C(C)C)c(CC(=O)NS(=O)(=O)Oc2c(C(C)C)cccc2C(C)C)c(C(C)C)c1,Potency,[5],inactive
same,Potency,[6],inactive
